In the assay the test system is STK39. Particulars: concentration: 1 μM,replicates: in singlicate; n = 1.
`CN1CCN(CCCNc2nccc(-c3c(-c4ccc(F)cc4)nn4cc(C(N)=O)ccc34)n2)CC1` [GW622475]: the “%Inh” value stood at 23%. To `C[C@@H]1CNc2c(sc3ccc4nc(-c5ccc(O)cc5)ccc4c23)C(=O)N1` belongs 6%; to `CCn1c(-c2nonc2N)nc2cncc(Br)c21` [SB-738004], 21%.

Take `C[C@@H]1CCN(C(=O)N2CCCC2)C[C@@H]1N(C)c1ncnc2[nH]ccc12`: the “%Inh” value came out at 0%. With `CS(=O)c1ccc(-c2coc3ccc(-c4n[nH]c(=O)o4)cc23)cc1` (stereo not shown), the “%Inh” value is 19%. Take `CCn1c(-c2nonc2N)nc2cncc(CNC3CCNCC3)c21.Cl` [SB-747651]: the “%Inh” value was found to be 24%. To `C[C@@H](Oc1cc(-n2cnc3cc(-c4cnn(C)c4)ccc32)sc1C(N)=O)c1ccccc1Cl` [GSK580432] belongs 10%.

As for `CN1CCN(CCNc2nc3cc(Oc4ccc(NC(=O)Nc5cc(C(F)(F)F)ccc5F)cc4)ccc3[nH]2)CC1.Cl.Cl` [GW768504], the “%Inh” value was 0%. As for `CCNCC(Cc1ccccc1)NC(=O)c1cc(Br)c(-c2ccnc3[nH]ccc23)s1.Cl.Cl` (stereo not shown) [GSK1383280], the figure is 0%; as for `CCCC(=O)Nc1n[nH]c2ncccc12` [SB-601436], 0%. To `COc1cccc(C2=C(Nc3cccc(Cl)c3)C(=O)NC2=O)c1` [SB-341556] belongs 8%; to `C[C@@H]1CNc2c(sc3ccc4nc(-c5ccncc5)ccc4c23)C(=O)N1`, 0%; to `CC(=O)c1c(-c2ccncc2)[nH]c(-c2ccncc2)c1C` [GW493036], 20%.

Regarding `CCN1CCN(CCCC(=O)Nc2n[nH]c3nc(-c4ccc(O)cc4)c(Br)cc23)CC1` [SB-731579], the “%Inh” value came to 0%. With `O=c1[nH]cc(-c2ccc(O)cc2)c2sc(-c3ccncc3)cc12` [GSK1033723], the “%Inh” value is given as 6%. As for `Nc1nccc(-c2ccc3c(N)n[nH]c3c2)n1` [GSK1034945], the figure is 1%. As for `COC(=O)c1cccc(NC(=O)NC2CCN(c3ccnc(NCc4ccc(F)cc4)n3)CC2)c1` [GSK1379860], the figure is 0%; as for `COc1cc2nccc(Nc3ccc(Oc4ccccc4)cc3)c2cc1OC.Cl` [GI261656], 1%. To `Cn1ccc2ncnc(Oc3ccc(NC(=O)Nc4cccc(C(F)(F)F)c4)c(Cl)c3)c21` belongs 0%; to `CNC(=O)c1ccccc1Nc1nc(Nc2cccc(CS(C)(=O)=O)c2)ncc1C.O=CO` [GSK1520489], 15%. With `Cc1cccc2c(-c3ccncc3)c(-c3ccc(F)cc3)nn12.Cl` [GW461487], the “%Inh” value is on record as 12%. As for `Cc1nnc(-c2ccc3occ(-c4ccc(S(C)=O)cc4)c3n2)o1` (stereo not shown), the figure is 0%. With `OCCn1cc(-c2cnc3nnn(Cc4ccc5ncccc5c4)c3n2)cn1`, the “%Inh” value worked out at 0%. To `COC(=O)c1cccc(NC(=O)NC2CCN(c3ccnc(Nc4cc(OC)c(OC)c(OC)c4)n3)C2)c1` (stereo not shown) [GSK1379767] belongs 5%; to `O=C(Nc1cccc(C(F)(F)F)c1)c1cccc(Oc2ccc3nccn3n2)c1`, 2%. As for `Cc1cccc(-c2nc(Nc3ccncc3)c3sccc3n2)n1` [GW869641], the figure is 0%; as for `COc1cc2ncn(-c3cc(OCC4CCCCC4)c(C(N)=O)s3)c2cc1OC` [GSK204559], 7%; as for `Cn1cc(-c2cccc3c(N)c(C(N)=O)nnc23)cn1`, 29%. As for `NC(=O)Nc1sc(-c2ccc(F)cc2)cc1C(N)=O` [GW789449], the figure is 0%; as for `c1ccc(Oc2ccc(Nc3ccnc4ccc(-c5ccccn5)cc34)cc2)cc1` [GW407034], 15%; as for `Cn1ccc2ncnc(Oc3ccc(NC(=O)Nc4cnn(C(C)(C)C)c4)c(Cl)c3)c21`, 0%. Regarding `Cc1ccc(Nc2ccnc(Nc3ccc4c(c3)CS(=O)(=O)C4)n2)cc1O.Cl` [GW579362], the “%Inh” value is given as 17%. To `Cc1ccc(C(=O)Nc2ccc(Oc3ccc4nc(NC(=O)C5CC5)cn4c3)c(F)c2)c(=O)n1-c1ccccc1` belongs 25%. Consider `CC(C(=O)NC1CCN(c2ccnc(Nc3ccc(F)cc3)n2)C1)c1ccc(Cl)cc1` (stereo not shown) [GSK1379713], for which the “%Inh” value amounted to 0%. To `COC(=O)Nc1nc2cc(Oc3ccc(NC(=O)Nc4cc(C(F)(F)F)ccc4Cl)cc3)ccc2[nH]1.Cl` [GW697465] belongs 13%; to `CCOC(=O)N1CCC(n2cnc(-c3ccc(F)cc3)c2-c2ccnc(N)n2)CC1` [SB-219952], 46%; to `Cn1ccc2ncnc(Oc3ccc(NC(=O)Nc4cc(C(C)(C)C)on4)c(Cl)c3)c21`, 23%.

Source of the values: paper PMC5540273 (PLoS ONE, 2017).
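Note: KINOMEscan kinase panel screen.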
